Laboratory results from PubChem BioAssay (Tox21).
Records with an inconclusive call do not appear. More than one record can exist for a structure, and the calls need not agree. The source made the active and inactive calls. The call rests on the fitted dose curve; in most records, active means well fitted activation curve with a large enough effect in the repeat runs; inconclusive means weak or mixed curves; inactive means flat fitted curve, though single readings scatter.

Test: A CellTox Green Cytotoxicity Assay to monitor cytotoxicity in HEK293 cells - 40 hour (AID 1224871); further: nearly all actives have a fitted effect of over 45% in size
Conditions: CellTox Green fluorescence; series mostly up to 76.8 µM; cytotoxicity increase: at the top concentration
Text: National Center for Advancing Translational Sciences [NCATS]
NIH Chemical Genomics Center [NCGC]
U.S. Environmental Protection Agency [EPA]
National Institutes of Environmental Health Sciences [NIEHS]
National Toxicology Program [NTP]
Cell-based models are critical for drug discovery. Determining the natural cytotoxic effects resulting from test compounds is an essential research activity. A CellTox Green Cytotoxicity Assay to monitor cytotoxicity in real time of continues cell culture during 40 hours of the compound treatment was used to screen Tox21 10K library compounds in Hek293 cells. CellTox Green Cytotoxicity Assay is a nonlytic, homogeneous, biofluorescent method to measure cytotoxicity in cell culture after experimental manipulation. The assay system uses a proprietary asymmetric cyanine dye that is excluded from viable cells but preferentially stains the dead cell's DNA. […] Viable cells produce no appreciable increases in fluorescence. Therefore, the fluorescence signal produced by the binding interaction with dead cell DNA is proportional to cytotoxicity.
The mixture of Hek293 cell suspension and reagents were dispensed at 600cells/6 ul/well in 1536-well tissue culture treated black solid bottom plates using a Multidrop dispenser. After the assay plates were incubated at a 37 C/5% CO2 incubator for 5 hours, 23 nL of compounds dissolved in DMSO, positive and negative controls was transferred to the assay plate by a pintool work station. The plates were incubated at 37 C for 40 hours. The fluorescence intensity were measured at 0h, 8h, 16h, 24h, 32h and 40h time points using ViewLux plate reader during compound treatment.
On the % scale 0 is the no-effect control and ±100 the full control effect; potency means the concentration at half of the fitted maximal effect.

Structure (SMILES) | cytotoxicity increase | Potency
CC(C)(CCl)C(=O)Cl | -6.12% (inactive) | 
CCOP(=S)(OCC)Oc1cc(Cl)c(Br)cc1Cl | 25.4% (inactive) | 
CCOC(=O)C(Cl)C(C)=O (stereo not given) | 23.5% (inactive) | 
O=C1c2ccccc2C(=O)C1C(=O)C(c1ccccc1)c1ccccc1 | -16% [at 35.3 µM] (inactive) | 
Nc1nc(N)nc(N)n1 | 0.198% (inactive) | 
O=C(O)C(F)(F)C(F)(F)C(F)(F)C(F)(F)C(F)(F)C(F)(F)C(F)(F)C(F)(F)C(F)(F)F | -7.97% (inactive) | 
CC(O)(CS(=O)(=O)c1ccc(F)cc1)C(=O)Nc1ccc(C#N)c(C(F)(F)F)c1 (stereo not given) | -1.99% [at 35.3 µM] (inactive) | 
CCCCCCCCCC(=O)O[C@H]1CC[C@H]2[C@@H]3CCC4=CC(=O)CC[C@@H]4[C@H]3CC[C@]12C | 9.53% [at 35.3 µM] (inactive) | 
NCC(CC(=O)O)c1ccc(Cl)cc1 (stereo not given) | -18.6% [at 0.29 µM] (inactive) | 
O=[N+]([O-])c1cc(C(F)(F)F)cc([N+](=O)[O-])c1Cl | -6.43% (inactive) | 
C=CC(=O)OC(C)(C)C | -9.27% (inactive) | 
C=CCOC(C)=O | 9.93% (inactive) | 
Cc1ccc2ccccc2c1 | 16.5% (inactive) | 
C=CC(=O)OCC(C)O (stereo not given) | -0.875% (inactive) | 
C=CCC1([C@H](C)CCC)C(=O)NC(=O)NC1=O | -3.39% (inactive) | 
O=NN1CCCCCC1 | -8.84% (inactive) | 
C=CC(=O)OCC(C)C | -13.3% (inactive) | 
CCCN(CC1CC1)c1c([N+](=O)[O-])cc(C(F)(F)F)cc1[N+](=O)[O-] | 22.6% (inactive) | 
COC(=O)c1cncn1C(C)c1ccccc1 (stereo not given) | -5.14% [at 35.3 µM] (inactive) | 
O=C(N[C@H](c1ccccc1)[C@@H]1CN2CCC1CC2)c1c(Cl)ccc(C(F)(F)F)c1Cl |  | 78.8 µM (active)

Structure (SMILES) | cytotoxicity increase | Potency
c1ccc(CN2CCNCC2)cc1 | -5.59% [at 200 µM] (inactive) | 
O=NN1CCNCC1 | -3.49% (inactive) | 
c1cc2ccc3cccc4ccc(c1)c2c34 | -1.36% (inactive) | 
N#CCC#N | 24.4% (inactive) | 
CC(=O)CCC(C)=O | 1.05% (inactive) | 
Nc1ccc(N=Nc2ccc(-c3ccc(N=Nc4c(S(=O)(=O)O)cc5cc(S(=O)(=O)O)c(N=Nc6ccccc6)c(O)c5c4N)cc3)cc2)c(N)c1 | 5.09% [at 35.3 µM] (inactive) | 
Clc1cc(Cl)c(Cl)c(Cl)c1 | 1.97% (inactive) | 
CCOP(=S)(Oc1ccc([N+](=O)[O-])cc1)c1ccccc1 (stereo not given) | -3.83% (inactive) | 
CO/N=C(/C(=O)OC)c1ccccc1COc1ccccc1C | 26% (inactive) | 
Cc1cc(=O)[nH]o1 | -15.9% (inactive) | 
CS/C(C)=N/OC(=O)N(C)SN(C)C(=O)O/N=C(\C)SC |  | 49 µM (active)
CCOP(=S)(OCC)Oc1nc(Cl)c(Cl)cc1Cl |  | 34.8 µM (active) and inactive
CC(Cl)Cl | 5.24% (inactive) | 
NS(=O)(=O)C(F)(F)C(F)(F)C(F)(F)C(F)(F)C(F)(F)C(F)(F)C(F)(F)C(F)(F)F | -12.3% (inactive) | 
N#Cc1cc(I)c(O)c(I)c1 | 15.7% (inactive) | 
CCc1ccc(C(=O)NN(C(=O)c2cc(C)cc(C)c2)C(C)(C)C)cc1 | -17.6% (inactive) | 
CCOc1nc(F)cc2nc(S(=O)(=O)Nc3c(Cl)cccc3Cl)nn12 | -2.75% (inactive) | 
C=CCN1CC[C@]23c4c5ccc(O)c4O[C@H]2C(=O)CC[C@@]3(O)[C@H]1C5 | -25.4% [at 35.3 µM] (inactive) | 
Cc1c(F)c(F)c(COC(=O)C2C(/C=C(\Cl)C(F)(F)F)C2(C)C)c(F)c1F (stereo not given) | -11.4% (inactive) | 
COC(=O)C(Cl)C(=O)OC | 0.529% [at 35.3 µM] (inactive) | 
